High-throughput results (PubChem)
A selection: hits, their analogues and other compounds. The true share with any hit is near 11%.
WT yeast gro inh = growth inhibition of WT strain, primary screen, mitochondrial fusion inhibitor project, WT and mutant strains, chemical genetic. mitochondrial fusion phenotypic screen. inhibition, % at 10 µM. 190,000 compounds, 2.1% hits. AID 1362, 2008; in the data active = inhibition above about 58%; tested in S. cerevisiae
Autophagy mod = autophagy modulators in MEF cells, primary screen, imaging, high-content, MEF GFP-LC3; MEF GFP-LC3 puncta imaging; test concentration mostly 10 µM; calls only at 10 µM (by protocol); 190,000 compounds, 0.98% hits;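 active = percentage of spot-positive cells more than 3 SD above its plate mean, without a fluorescence outlier flag or 80% toxicity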;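 note: spot-positive cell cutoff set from DMSO-treated cells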
INS promoter inh = inhibitors of insulin promoter-driven GFP, primary screen, imaging, TRM-6 cells (human fetal islet line), eGFP reporter, cell count. reporter expression induced with tamoxifen. inhibition, % at 2 µM. 130,000 compounds, 0.9% hits. AID 1273, 2008;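 active = inhibition above the mean plus 3 SD, with well images judged a real hit on visual review, cut at about 60% in these data, passing the limit was not always enough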
Lmaj promast = Leishmania major promastigote growth inhibition, primary screen; Leishmania major promastigotes, resazurin fluorescence viability; inhibition, % at 10 µM; 200,000 compounds, 9% hits; AID 1063, 2008; in the data active = inhibition above about 50%;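 note: promastigotes grown with compound for 44 hours at 28 °C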
Ins promoter up = insulin promoter activators in MIN6 cells, imaging, high-content screening, mouse beta cells; z-score at 5 µM; MIN6 insulin promoter-GFP reporter; active compounds read high; 190,000 compounds, 0.3% hits;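 active = z-score above 3 at 5 µM with at least 500 cells counted in the well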
* hit, by the source's call; i = inactive; nt = no result shown; + = active, no number.

SMILES	WT yeast gro inh	Autophagy mod	INS promoter inh	Lmaj promast	Ins promoter up
O=C(/C=C/c1ccc(Br)cc1)Nc1ccc(S(=O)(=O)Nc2ncccn2)cc1	-3.7	i	nt	51.9*	-0.12
O=C(CN1C(=O)C2C3C=CC(C3)C2C1=O)Nc1ccc(S(=O)(=O)N2CCCCC2)cc1 (stereo unspecified)	-2.5	i	-20.0	2.1	nt
CCOc1ccc(-n2nc3c(=O)n(CCN4CCCCC4)nc(C)c3c2C)cc1	-9.7	i	38.5	-7.5	0.05
C/C(N)=C(/C#N)C(=O)COC(=O)CC12CC3CC(CC(C3)C1)C2	18.5	i	22.6	96.6*	-1.16
Cc1ccc2nc3sc(-c4nnc(-c5ccccc5[N+](=O)[O-])o4)c(N)c3cc2c1	2.7	+	-41.7	5.5	0.34
Cc1cc(NC(=O)CCSc2ccccc2)no1	-10.2	i	nt	-0.2	-0.08
O=C1c2ccccc2CN1CCSC(=S)N1CCOCC1	2.1	i	31.2	-9.5	-0.6
COc1ccc([N+](=O)[O-])cc1NC(=O)COC(=O)c1ccccn1	-5.4	i	11.8	-0.1	0.74
NC(=S)N/N=C/c1ccccc1OCCSc1ccc(Cl)cc1	64.3*	i	50.0	100.3*	-1.78
Cc1[nH]nc2c1C(CCc1ccccc1)C(C#N)=C(N)O2 (stereo unspecified)	-20.6	nt	nt	nt	0.25
CCCCC1CCC(C(=O)OCC(=O)Nc2ccc(S(N)(=O)=O)cc2)CC1 (stereo unspecified)	-21.7	i	29.6	52.0*	-0.33
COc1cccc(Oc2cncnc2-c2ccc(OC)cc2O)c1	24.1	i	16.7	93.2*	0.04
Cc1ccc(C(=O)N2CCCC(C(=O)c3ccc(Oc4ccccc4)cc3)C2)cn1 (stereo unspecified)	29.8	i	nt	2.6	-0.2
CCN(CC)S(=O)(=O)c1ccc(N2CCOCC2)c(NC(=O)CC23CC4CC(CC(Br)(C4)C2)C3)c1	-4.3	i	22.2	50.8*	-0.23
Cc1ccc(NC(=O)Cc2nc(CSc3nnc(-c4ccc5c(c4)OCO5)o3)cs2)cc1	15.9	i	nt	87.0*	-1.01
O=C(NCc1ccc(Cl)cc1)c1cnccn1	34.8	i	20.5	-7.7	0.6
Cc1onc(-c2ccccc2)c1C(=O)N/N=C/C(Br)=C/c1ccccc1	82.2*	i	-60.0	12.0	-0.35
COc1ccc2cc3cc(C(=O)NCC4CCCO4)oc3nc2c1 (stereo unspecified)	15.1	i	3.2	79.3*	0.09
CSc1nc(O)c(C(c2cccc([N+](=O)[O-])c2)c2c(O)nc(SC)[nH]c2=O)c(=O)[nH]1	-8.1	i	-50.0	-5.7	nt
CCCSc1cc(N2CCN(C)CC2)nc(-c2ccc(OC)cc2)n1	94.7*	i	32.4	24.6	0.63
COc1cc(OC)c(NC(=S)Nc2cc(Cl)cc(Cl)c2)cc1Cl	82.7*	i	nt	35.2	-1.71
CC(C)Oc1ccc(C(=O)Nc2ccc(N3CCCCC3)cc2)cc1	-6.1	i	22.2	50.9*	-0.42
COC(=O)[C@@H]1C[C@]2(OC(=O)c3ccccc3)C=CC(=O)C[C@@H]2N1C(=O)OCc1ccccc1	-22.4	i	19.1	100.3*	1.27
CCN1CCN(c2ccc(NC(=O)c3ccc(C#N)cc3F)cc2Cl)CC1	-0.4	i	-33.3	13.2	nt
COc1ccccc1-c1c(C#N)c(N)nc2c1CCc1ccccc1-2	67.0*	i	-9.1	86.8*	0.38
SMILES	WT yeast gro inh	Autophagy mod	INS promoter inh	Lmaj promast	Ins promoter up
O=C(C[n+]1ccc(/C=N/O)cc1)NC1CCCCC1	-6.5	i	47.1	-0.2	0.51
Cc1oc(-c2ccc(Cl)cc2)nc1CN1CCCC(C(=O)NCCCN2CCOCC2)C1 (stereo unspecified)	-20.8	i	nt	75.6*	0.01
CC(C)n1c(NCc2ccc(N(C)C)cc2)nc2ccccc21	7.3	+	38.7	-1.6	1.16
C=CCc1ccc(OCC(O)CN2CCC(Cc3ccccc3)CC2)c(OC)c1 (stereo unspecified)	44.4	i	3.5	100.2*	-1.25
CC1Oc2ccccc2C=C1/C=N/NC(=O)c1ccccc1O (stereo unspecified)	71.3*	i	nt	-14.9	0.7
COc1ccc(OCC(=O)OC2CCCN(C)C2)cc1 (stereo unspecified)	nt	nt	nt	nt	-0.08
O=C(CCl)Nc1ccccc1Sc1ccccc1	-9.5	i	-10.1	54.4*	0.45
CC(C)C(C)NC(=O)COC(=O)c1cccc(C(=O)OCC(=O)NC(C)C(C)C)n1 (stereo unspecified)	8.5	i	-60.0	-1.1	-0.38
CC(=O)c1ccc(OCC(O)CN2CCOCC2)cc1 (stereo unspecified)	15.9	i	nt	-4.0	-0.7
COc1ccc(/C=C/C(=O)c2ccc(OC)cc2OC)c(OC)c1	20.0	i	nt	9.9	0.42
